# Results filed as inconclusive are left out. Where a call stands in place of a potency, no number is given. Activity calls are given as the source filed them. Unless noted, calls come from the whole dose curve; as a rule, active = well fitted curve in the direction sought with a large enough effect in the repeat runs; inconclusive = weak or mixed curves; inactive = no such curve, though single readings can be large; an effect the other way counts as inactive or inconclusive.
# Experiments:
# [1] = qHTS assay to identify small molecule antagonists of the thyroid receptor (TR) signaling pathway - cell viability counter screen (AID 743064); note: nearly all actives have a fitted effect of over 50% in size
# Outline: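 Counter screen for cytotoxicity: compound plus T3 (1 nM final) on GH3.TRE-Luc cells, 23.5 h at 37 °C, then fluorescence viability readout with CellTiter-Fluor.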
# [2] = qHTS assay to identify small molecule antagonists of the thyroid receptor (TR) signaling pathway (AID 743065); note: series mostly up to about 70 µM; nearly all actives have a fitted effect of over 55% in size
# Outline: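 Antagonism measured as loss of luciferase signal in GH3 cells stably carrying a TRE-luciferase reporter, co-treated with compound and T3 (1 nM final) for 23.5 h at 37 C. Viability was read in the same well by CellTiter-Fluor.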
# [3] = system: thyroid hormone receptor (rat, GH3 cells); assay: qHTS assay to identify small molecule agonists of the thyroid receptor (TR) signaling pathway (AID 743066; calls by dose curve)
# [4] = target: Estrogen receptor (Homo sapiens) (UniProt P03372); assay: qHTS assay to identify small molecule antagonists of the estrogen receptor alpha (ER-alpha) signaling pathway (AID 743069; active = well fitted curve in the direction sought with a large enough effect in the signal ratio in the repeat runs, not every such curve was filed as active; the % refers to the signal ratio)
# Outline: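 ER-alpha-UAS-bla GripTite HEK293 line; 2% charcoal-stripped FBS overnight; plated, 4 hr 37C/5% CO2; cpd in DMSO + 17beta-estradiol, 18 hr 37C; LiveBLAzer B/G FRET substrate 2 hr RT; fluorescence intensity.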
# [5] = qHTS assay to identify small molecule antagonists of the estrogen receptor alpha (ER-alpha) signaling pathway - cell viability counter screen (AID 743074; calls by dose curve;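 note: HEK293 cells carrying ER-alpha-UAS-bla reporter stimulated with 17beta-estradiol; nearly all actives have a fitted effect of over 45% in size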)
# [6] = target: Estrogen receptor (Homo sapiens) (UniProt P03372); assay: qHTS assay to identify small molecule agonists of the estrogen receptor alpha (ER-alpha) signaling pathway (AID 743075; calls by dose curve;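 note: HEK293 GripTite cells with ER-alpha and UAS-driven beta-lactamase reporter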)
# [7] = target: Estrogen receptor (Homo sapiens) (UniProt P03372); assay: qHTS assay to identify small molecule agonists of the estrogen receptor alpha (ER-alpha) signaling pathway using the BG1 cell line (AID 743079); note: nearly all actives have a fitted effect of over 20% in size; note: potency is the fitted concentration of half-maximal effect
# [8] = qHTS assay to identify small molecule antagonists of the estrogen receptor alpha (ER-alpha) signaling pathway using the BG1 cell line (AID 743080; calls by dose curve;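 note: BG1 cells stimulated with 17beta-estradiol alongside compound; series mostly up to about 70 µM; nearly all actives have a fitted effect of over 25% in size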)
# Outline: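 Readout is ONE-Glo luminescence, taken 30 min at room temperature after reagent addition, preceded by a CellTiter-Fluor viability read; BG1-Luc-4E2 cells had received compound and 17beta-estradiol for 21.5 h at 37 C.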
# [9] = qHTS assay to identify small molecule antagonists of the estrogen receptor alpha (ER-alpha) signaling pathway using the BG1 cell line - cell viability counter screen (AID 743081);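 note: compound given together with 17beta-estradiol as the ER stimulus; series mostly up to about 70 µM; nearly all actives have a fitted effect of over 45% in size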
# [10] = target: Aromatase (Homo sapiens) (UniProt P11511); assay: qHTS assay to identify aromatase inhibitors (AID 743083); note: series mostly up to about 70 µM; nearly all actives have a fitted effect of over 55% in size
# [11] = qHTS assay to identify aromatase inhibitors - cell viability counter screen (AID 743084);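 note: cells stimulated with testosterone during compound exposure; nearly all actives have a fitted effect of over 55% in size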
# [12] = target: Aryl hydrocarbon receptor (Homo sapiens) (UniProt P35869); assay: qHTS assay to identify small molecule that activate the aryl hydrocarbon receptor (AhR) signaling pathway (AID 743085);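 note: HG2L7.5c1 human HepG2 liver cells with stably integrated DRE-driven firefly reporter; series mostly up to about 70 µM; nearly all actives have a fitted effect of over 15% in size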
# Outline: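 Measured in HG2L7.5c1 cells: CellTiter-Fluor signal (30 min incubation, 37C) for viability, then luciferase luminescence (30 min, room temperature). Compound contact time was 24 h at 37C, following a 5 h pre-incubation.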
# [13] = qHTS assay to identify small molecule that activate the aryl hydrocarbon receptor (AhR) signaling pathway - cell viability counter screen (AID 743086);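 note: HepG2 liver cells carrying the AhR DRE luciferase reporter; series mostly up to about 70 µM; nearly all actives have a fitted effect of over 45% in size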
# Outline: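 Cytotoxicity counter screen: CellTiter-Fluor signal (30 min, 37 C) in 4000 HepG2 cells/well carrying the DRE-luciferase reporter, following 24 h compound exposure at 37 C.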
# [14] = target: Peroxisome proliferator-activated receptor gamma (Homo sapiens) (UniProt P37231); assay: qHTS assay to identify small molecule agonists of the peroxisome proliferator-activated receptor gamma (PPARg) signaling pathway (AID 743094; active = well fitted activation curve with a large enough effect in the signal ratio in the repeat runs, not every such curve was filed as active; the % refers to the signal ratio)
# Outline: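 Compounds dissolved in DMSO were added to PPARg UAS-bla HEK293H cells for 17 h at 37C, and reporter expression was quantified by fluorescence intensity after 1 h with LiveBLAzer B/G FRET substrate.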
# [15] = target: Peroxisome proliferator-activated receptor gamma (Homo sapiens) (UniProt P37231); assay: qHTS assay to identify small molecule antagonists of the peroxisome proliferator-activated receptor gamma (PPARg) signaling pathway (AID 743191; calls by dose curve; note: series mostly up to about 63 µM; nearly all actives have a fitted effect of over 30% in size)
# Outline: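 Beta-lactamase reporter under UAS control in HEK293H PPARg-bla cells; compound treatment 17 h at 37C. Read-out: fluorescence intensity after 1 h room-temperature incubation with LiveBLAzer B/G FRET substrate.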
# [16] = qHTS assay to identify small molecule antagonists of the peroxisome proliferator-activated receptor gamma (PPARg) signaling pathway - cell viability counter screen (AID 743194); note: nearly all actives have a fitted effect of over 55% in size
# Outline: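 Viability was measured as CellTiter-Glo luminescence in GeneBLAzer PPARg UAS-bla HEK293H cells. These cells had been exposed 17 h at 37 C to compounds together with rosiglitazone at 50 nM final, with the beta-lactamase readout taken in the same wells.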
# [17] = qHTS assay for small molecule agonists of the antioxidant response element (ARE) signaling pathway - cell viability counter screen (AID 743203; calls by dose curve; note: nearly all actives have a fitted effect of over 55% in size)
# Outline: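 Following 16 hrs of compound treatment at 37C, HepG2 cells with an ARE-controlled beta-lactamase gene were lysed with CellTiter-Glo. Luminescence was read after 30 min at room temperature.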
# [18] = qHTS assay for small molecule activators of the heat shock response signaling pathway - cell viability counter screen (AID 743209); note: nearly all actives have a fitted effect of over 50% in size
# Outline: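 Readout: CellTiter-Glo luminescence, 30 min at room temperature. System: HSE-bla HeLa cells, 1500/well, plated overnight. Treatment: compounds in DMSO, 5 h at 37 C.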
# [19] = qHTS assay for small molecule activators of the heat shock response signaling pathway (AID 743210; active = well fitted activation curve with a large enough effect in the signal ratio in the repeat runs, with a control signal flat, not every such curve was filed as active; the % refers to the signal ratio;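 note: HeLa cells with beta-lactamase reporter driven by heat shock elements; series mostly up to about 63 µM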)
# Outline: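 HeLa HSE-bla cells, overnight plating; cpd in DMSO 5 h, 37 C; LiveBLAzer B/G FRET substrate 2.5 h RT; fluorescence intensity read.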
# [20] = qHTS assay for small molecule agonists of the antioxidant response element (ARE) signaling pathway (AID 743202; active = well fitted activation curve with a large enough effect in the signal ratio in the repeat runs, not every such curve was filed as active; the % refers to the signal ratio)
# Outline: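 Quantitative high-throughput format in HepG2 cells bearing an integrated ARE-beta-lactamase reporter. Compound exposure lasted 16 h at 37 C, and fluorescence was read 2 h after adding LiveBLAzer B/G substrate at room temperature.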
# Sequence of Aromatase (Homo sapiens) (P11511 whole entry, looked up): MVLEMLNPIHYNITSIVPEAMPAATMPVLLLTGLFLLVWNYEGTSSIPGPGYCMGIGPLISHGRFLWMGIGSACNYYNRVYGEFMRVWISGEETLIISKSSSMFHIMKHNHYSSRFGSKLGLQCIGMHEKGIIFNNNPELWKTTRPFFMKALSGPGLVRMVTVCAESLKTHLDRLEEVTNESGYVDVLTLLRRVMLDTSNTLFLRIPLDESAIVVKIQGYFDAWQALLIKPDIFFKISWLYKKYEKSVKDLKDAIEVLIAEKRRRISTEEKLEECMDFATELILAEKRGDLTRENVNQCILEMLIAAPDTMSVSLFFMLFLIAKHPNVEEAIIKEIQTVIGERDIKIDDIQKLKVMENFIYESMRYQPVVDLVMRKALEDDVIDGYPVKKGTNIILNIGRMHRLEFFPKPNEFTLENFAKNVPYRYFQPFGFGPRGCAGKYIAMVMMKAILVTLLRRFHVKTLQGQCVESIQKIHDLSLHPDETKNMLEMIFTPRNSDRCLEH
# Sequence of Aryl hydrocarbon receptor (Homo sapiens) (P35869 whole entry, looked up): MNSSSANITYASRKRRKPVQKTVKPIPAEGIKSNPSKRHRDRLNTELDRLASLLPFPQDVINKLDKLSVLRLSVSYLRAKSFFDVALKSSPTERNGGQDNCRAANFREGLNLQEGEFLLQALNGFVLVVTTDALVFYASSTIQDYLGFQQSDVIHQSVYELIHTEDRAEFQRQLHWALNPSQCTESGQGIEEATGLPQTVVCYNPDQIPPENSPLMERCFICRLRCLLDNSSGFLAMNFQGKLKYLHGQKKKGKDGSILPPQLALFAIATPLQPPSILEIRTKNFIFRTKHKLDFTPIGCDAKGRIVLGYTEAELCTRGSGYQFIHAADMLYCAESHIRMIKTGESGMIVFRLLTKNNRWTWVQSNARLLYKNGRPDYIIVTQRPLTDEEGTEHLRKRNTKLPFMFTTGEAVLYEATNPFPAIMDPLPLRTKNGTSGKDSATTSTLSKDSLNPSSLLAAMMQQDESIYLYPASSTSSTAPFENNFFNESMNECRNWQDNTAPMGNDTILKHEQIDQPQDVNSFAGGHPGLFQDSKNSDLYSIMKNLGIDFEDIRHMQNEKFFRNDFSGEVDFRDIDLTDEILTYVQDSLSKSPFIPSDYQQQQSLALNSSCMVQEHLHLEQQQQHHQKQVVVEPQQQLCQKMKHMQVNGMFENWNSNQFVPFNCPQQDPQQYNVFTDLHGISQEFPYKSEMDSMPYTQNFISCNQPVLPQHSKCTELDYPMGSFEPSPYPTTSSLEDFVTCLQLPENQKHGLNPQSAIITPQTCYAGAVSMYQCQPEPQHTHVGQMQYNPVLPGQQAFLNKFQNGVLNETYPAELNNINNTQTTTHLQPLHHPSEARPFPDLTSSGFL
# Sequence of Peroxisome proliferator-activated receptor gamma (Homo sapiens) (P37231 whole entry, looked up): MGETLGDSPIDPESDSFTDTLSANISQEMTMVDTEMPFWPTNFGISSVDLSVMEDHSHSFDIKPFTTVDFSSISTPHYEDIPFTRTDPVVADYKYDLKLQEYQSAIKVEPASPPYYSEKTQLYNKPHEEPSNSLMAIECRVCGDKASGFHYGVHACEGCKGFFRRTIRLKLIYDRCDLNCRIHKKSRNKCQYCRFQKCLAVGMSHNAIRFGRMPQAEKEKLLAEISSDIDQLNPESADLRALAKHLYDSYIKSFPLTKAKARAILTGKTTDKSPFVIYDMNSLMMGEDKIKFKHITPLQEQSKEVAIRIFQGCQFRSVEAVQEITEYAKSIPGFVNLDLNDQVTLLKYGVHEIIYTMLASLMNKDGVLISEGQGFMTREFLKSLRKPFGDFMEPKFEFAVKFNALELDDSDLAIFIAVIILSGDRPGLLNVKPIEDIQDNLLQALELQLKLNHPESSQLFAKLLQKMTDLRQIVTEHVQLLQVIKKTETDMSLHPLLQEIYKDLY
# Sequence of Estrogen receptor (Homo sapiens) (P03372 whole entry, looked up): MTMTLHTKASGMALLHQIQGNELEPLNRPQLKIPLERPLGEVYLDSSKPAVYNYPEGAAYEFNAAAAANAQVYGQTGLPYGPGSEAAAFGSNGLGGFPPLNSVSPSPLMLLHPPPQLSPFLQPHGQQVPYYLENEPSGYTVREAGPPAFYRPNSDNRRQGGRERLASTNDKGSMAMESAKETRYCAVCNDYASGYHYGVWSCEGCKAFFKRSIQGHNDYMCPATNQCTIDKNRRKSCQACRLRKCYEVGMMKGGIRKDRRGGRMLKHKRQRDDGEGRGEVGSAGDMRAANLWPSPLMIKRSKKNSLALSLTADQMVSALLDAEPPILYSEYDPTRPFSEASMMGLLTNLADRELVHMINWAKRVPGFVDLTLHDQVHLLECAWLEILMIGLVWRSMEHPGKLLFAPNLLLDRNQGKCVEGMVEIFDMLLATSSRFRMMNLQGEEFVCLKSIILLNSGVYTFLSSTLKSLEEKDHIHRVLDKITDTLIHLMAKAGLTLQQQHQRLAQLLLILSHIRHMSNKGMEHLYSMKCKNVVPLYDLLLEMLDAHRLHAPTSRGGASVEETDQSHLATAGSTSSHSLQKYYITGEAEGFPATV
Compound,Potency [1],Potency [2],Potency [3],Potency [4],outcome [5],Potency [6],Potency [7],Potency [8],outcome [9],Potency [10],Potency [11],Potency [12],Potency [13],outcome [14],outcome [15],Potency [16],outcome [17],outcome [18],outcome [19],Potency [20]
O=C(O)c1cccc(C(=O)O)n1,inactive,inactive,inactive,inactive,inactive,inactive,inactive,inactive,inactive,inactive,inactive,inactive,inactive,inactive,inactive,inactive,inactive,inactive,inactive,
CCCCN(CCO)CCO,inactive,inactive,inactive,inactive,inactive,inactive,inactive,inactive,inactive,inactive,inactive,inactive,inactive,inactive,inactive,inactive,inactive,inactive,inactive,inactive
COC(=O)CCCCCCCCC(=O)OC,inactive,inactive,inactive,inactive,inactive,inactive,inactive,inactive,inactive,inactive,inactive,inactive,inactive,inactive,inactive,inactive,inactive,inactive,inactive,inactive
NC(=O)c1c(Cl)cccc1Cl,inactive,inactive,inactive,inactive,inactive,inactive,inactive,inactive,inactive,inactive,inactive,inactive,,inactive,inactive,inactive,inactive,inactive,inactive,inactive
Nc1cc(C(Cl)=C(Cl)Cl)c(S(N)(=O)=O)cc1S(N)(=O)=O,inactive,inactive,inactive,inactive,inactive,inactive,inactive,inactive,inactive,inactive,inactive,inactive,inactive,inactive,,inactive,inactive,inactive,inactive,
Fc1ccccc1-c1ccccc1,inactive,inactive,inactive,inactive,inactive,inactive,inactive,inactive,inactive,inactive,inactive,inactive,inactive,inactive,,inactive,inactive,inactive,inactive,
CC(C)(C)CC(C)(C)N,inactive,inactive,inactive,inactive,inactive,inactive,inactive,inactive,inactive,inactive,inactive,inactive,inactive,inactive,inactive,inactive,inactive,inactive,inactive,inactive
Nc1nc2c(ncn2CCC(CO)CO)c(=O)[nH]1,inactive,inactive,inactive,inactive,inactive,inactive,inactive,inactive,inactive,inactive,inactive,inactive,,inactive,inactive,inactive,inactive,inactive,inactive,inactive
O=Cc1ccccc1[N+](=O)[O-],inactive,inactive,inactive,inactive,inactive,inactive,inactive,inactive,inactive,inactive,inactive,inactive,inactive,inactive,,inactive,inactive,inactive,inactive,inactive
CCCCCCCCCCCCCCCCCC(=O)OCCCCCCCCCCCCCC(C)C,inactive,inactive,inactive,inactive,inactive,inactive,56.4 µM (active),inactive,inactive,inactive,inactive,inactive,inactive,inactive,inactive,inactive,inactive,inactive,inactive,inactive
O=[N+]([O-])c1ccc(Oc2ccc([N+](=O)[O-])cc2)cc1,inactive,inactive,inactive,inactive,inactive,inactive,inactive,inactive,inactive,inactive,inactive,inactive,inactive,inactive,,inactive,inactive,inactive,inactive,inactive
CCCCCCCCCCCl,inactive,inactive,inactive,inactive,inactive,inactive,inactive,inactive,inactive,inactive,inactive,inactive,inactive,inactive,inactive,inactive,inactive,inactive,inactive,inactive
CC/C=C\C#N,inactive,inactive,inactive,inactive,inactive,inactive,inactive,inactive,inactive,inactive,inactive,inactive,inactive,inactive,,inactive,inactive,inactive,inactive,inactive
CC(C)c1cccc(O)c1,inactive,inactive,inactive,inactive,inactive,inactive,inactive,inactive,inactive,inactive,inactive,inactive,inactive,inactive,,inactive,inactive,inactive,inactive,
CC(C)(O)Cc1ccccc1,inactive,inactive,inactive,inactive,inactive,inactive,inactive,inactive,inactive,inactive,inactive,inactive,inactive,inactive,inactive,inactive,inactive,inactive,inactive,inactive

# From PubChem BioAssay (Tox21)
